GLA spleen mod: qHTS Assay for Inhibitors and Activators of Human alpha-Galactosidase From Spleen Homogenate. Alpha-galactosidase A (Homo sapiens), P06280. hit rate 0.008% among 240,000. human spleen homogenate, 4MU-alpha-Gal fluorescence, 40 min. Potency, µM (doses to about 80 µM), without a hit: top-dose activity change, negative = inhibition, usual class: inhibitors. AID 2107, 2009;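 further: potency means the concentration at half of the fitted maximal effect; 0% = enzyme with vehicle and -100% = no enzyme basal signal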
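Inhibition or activation of alpha-galactosidase in human spleen homogenate is scored by 4-MU fluorescence after 40 min at 37C, pH 5.0, with 1 mM substrate. AC50s come from concentration-response fitted to the Hill equation.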
HPGD inh: qHTS Assay for Inhibitors of HPGD (15-Hydroxyprostaglandin Dehydrogenase) | 15-hydroxyprostaglandin dehydrogenase [NAD(+)] (Homo sapiens), P15428 | Potency, µM, without a hit: at the highest dose activity change, negative = inhibition, most hits filed as inhibitors | hit rate 4.3% among 150,000 | purified HPGD, NADH fluorescence kinetic, PGE2 substrate | AID 894, 2007; active means well fitted inhibition curve with a large enough effect, not every such curve was filed as active; inconclusive means small, poorly fitted or top-dose-only effect, or another doubt; inactive means no such curve, though single readings can be large or run the other way; further: potency means the concentration at half of the fitted maximal effect
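NADH formation kinetics: reaction with 30 uM PGE2 and 1 mM NAD+ (final), 20 nM enzyme, Tris-HCl pH 8 with Tween 20, after 15 min compound preincubation at room temperature. Fluorescence change, last versus first of five reads.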
12-hLO inh: qHTS Assay for Inhibitors of 12-hLO (12-human lipoxygenase); Polyunsaturated fatty acid lipoxygenase ALOX12 (Homo sapiens), P18054; purified 12-hLO, xylenol orange hydroperoxide absorbance; AID 1452, 2008; hit rate 0.12% among 150,000; Potency, µM (titrated, usually from 57.1 µM), for the others: at the highest dose activity change, negative = inhibition, actives largely listed as inhibitors; further: potency means the concentration at half of the fitted maximal effect; nearly all actives have a fitted effect of over 55% in size
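Purified human 12hLO (150 nM final) was preincubated with compounds for 15 min at room temperature in 25 mM Hepes pH 7.0, 0.01% Triton X-100, then reacted with 40 uM arachidonic acid for 30 min. Hydroperoxide was detected with ferrous iron/xylenol orange.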
ALDH1A1 inh: qHTS Assay for Inhibitors of Aldehyde Dehydrogenase 1 (ALDH1A1). Aldehyde dehydrogenase 1A1 (Homo sapiens), P00352. Purified ALDH1A1, NADH fluorescence, propionaldehyde substrate. Potency, µM (series often up to 75.3 µM), for inactives: top-dose activity, negative = inhibition, hits mostly inhibitors. hit rate 7.3% among 220,000. AID 1030, 2008; active means well fitted inhibition curve with a large enough effect, not every such curve was filed as active; inconclusive means small, poorly fitted or top-dose-only effect, or another doubt; inactive means no such curve, though single readings can be large or run the other way;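 further: potency means the concentration at half of the fitted maximal effect; plate controls were no enzyme wells and a reference inhibitor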
Target sequence (P00352 whole entry, looked up): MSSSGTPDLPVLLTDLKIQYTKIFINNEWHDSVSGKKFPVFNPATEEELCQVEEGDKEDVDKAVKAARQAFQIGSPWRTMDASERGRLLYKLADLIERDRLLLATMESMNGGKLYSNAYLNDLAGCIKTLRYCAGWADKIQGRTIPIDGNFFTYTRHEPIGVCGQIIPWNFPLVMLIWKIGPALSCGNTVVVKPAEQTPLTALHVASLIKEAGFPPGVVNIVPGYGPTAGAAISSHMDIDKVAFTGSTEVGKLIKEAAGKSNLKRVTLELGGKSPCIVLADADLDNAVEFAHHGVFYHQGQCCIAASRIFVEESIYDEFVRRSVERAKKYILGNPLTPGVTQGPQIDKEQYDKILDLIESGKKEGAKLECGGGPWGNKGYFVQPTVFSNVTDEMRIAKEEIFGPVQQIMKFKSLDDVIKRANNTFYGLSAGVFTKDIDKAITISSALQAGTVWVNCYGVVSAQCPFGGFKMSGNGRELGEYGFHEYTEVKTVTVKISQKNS
PNC inhibitor: High Content Assay for Compounds that inhibit the Assembly of the Perinucleolar Compartment; PC3M PTB-GFP, PNC prevalence imaging, 16 h; stronger effect = lower value; activity change (PNC), negative = inhibition, % at 10 µM; hit rate 3.1% among 140,000; AID 2417, 2010;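 active means readout at or below -70, meaning at least 70% loss of cells showing the perinucleolar compartment, a nuclear body marking cancer cells; inconclusive means readout between -30 and a set limit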;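 further: plate controls were DMSO wells for no effect and camptothecin positive control wells for full effect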
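Compounds are pinned in duplicate onto adhered PC3M cells stably expressing GFP-tagged PTB and incubated 16 h at 37 C. Cells are then fixed, nuclei stained with Hoechst, and PNC-positive cells counted.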
GLA inh pH 4.5: qHTS Assay for Inhibitors of Human alpha-Galactosidase at pH 4.5 | Alpha-galactosidase A (Homo sapiens), P06280 | activity change, negative = inhibition, % at 105 µM | AID 1467, 2008 | 230,000 tested, under 10 active | purified enzyme, 4-MU-alpha-Gal fluorescence, pH 4.5;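 further: 0% = full activity with enzyme and -100% = basal without enzyme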
The depositor's hits bear a star; ? = inconclusive; . = not tested or not shown; [ ] = another dose, or the depositor's remark. Only some compounds are listed: those with a hit (about 10% of all), similar ones and a draw of the others. Unless noted, the call rests on the fitted dose curve; in most records, active means well fitted curve in the direction sought with a large enough effect; inconclusive means small, poorly fitted or top-dose-only effect, or another doubt; inactive means no such curve, though single readings can be large; an effect the other way counts as inactive or inconclusive. Unless noted, on the % scale 0 is the no-effect control and ±100 the full control effect.

SMILES	GLA spleen mod	HPGD inh	12-hLO inh	ALDH1A1 inh	PNC inhibitor	GLA inh pH 4.5
COc1ccc(/C=N/NC(=O)c2ccc(N)cc2)cc1Cn1cc([N+](=O)[O-])cn1	4%	.	.	1%	.	-5[21.1 µM]
CCCN1C(=O)C(O)(CC(=O)c2cccc(OC)c2)c2ccccc21 (configuration not stated)	6%	-23%	-13%	4.5µM*	-2	-17
NS(=O)(=O)c1ccc(CNC(=O)/C=C/c2ccco2)cc1	7%	.	.	.	.	2
CC1=NN(c2ccc(C(=O)O)cc2)C(=O)/C1=C\c1ccc(OC(=O)c2cccs2)cc1	-8%	.	.	2.2µM*	.	-12
CCCN(C(=O)CCl)C1=CCCCC1	-7%	.	.	0.71µM*	.	-9
CSc1ccc(CN(C)Cc2nc3ccccc3c(=O)[nH]2)cc1	8%	.	.	.	.	5
CCOC(=O)c1sc(N(Cc2ccccc2)C(=O)COC(=O)c2ccccc2O)nc1C	-3%	20µM*	3%	-7%	-29	-3
COc1ccc(CC(=S)N2CCOCC2)cc1F	6%	-7%	-2%	-4%	18	7
CO/N=C/c1ccc(N2CCN(C(=O)c3ccc(F)cc3)CC2)c([N+](=O)[O-])c1	-8%	-25%	-4%	15%	2	-5
O=C(c1ccc(N2CCN(C3CC(=O)N(Cc4cccs4)C3=O)CC2)cc1)c1cccnc1 (configuration not stated)	-13%	.	.	3.2µM*	.	-7
Nc1cccc2c(=O)[nH]ccc12	15%	.	.	.	.	.
CCc1cc2c(=O)c(-c3ccc4c(c3)OCCO4)c(C)oc2cc1OS(C)(=O)=O	-3%	-22%	-3%	4.5µM*	5	-3
C=CCn1c(-c2cccc(OCC)c2)n[nH]c1=S	-12%	.	.	-4%	.	4
NC(N)=NC(N)=Nc1ccc(S(=O)(=O)O)cc1	.	-1%	-2%[11.4 µM]	7%[13.5 µM]	.	.
Cc1ccc(S(=O)(=O)N/N=C2/CC(c3ccccc3)Oc3ccccc32)cc1[N+](=O)[O-] (configuration not stated)	3%	-29%	-4%	7.1µM*	16	-7
COc1cc(CNc2ccc(N3CCCC3)cc2)ccc1OCc1ccccc1F	6%	-26%	4%	3%	24	2
COc1ccc(N/N=C(/C)c2cnnc(-c3ccccc3)n2)cc1	-1%	-1%	-1%	9.5µM*	-5	-4
COc1cccc(C(=O)NCc2cccnc2)c1	-9%	-11%	5%	2%	?	7
N#CCCN(Cc1cccnc1)C(=S)NC(=O)c1ccc(S(=O)(=O)N2CCCC2)cc1	2%	.	.	14µM*	.	3
O=C(CNC(=O)c1ccco1)OCC(=O)c1cccc2ccccc12	-10%	-17%	-6%	22µM*	26	6
Cc1ccc(N2C(=O)NC(NC(=O)C3CC3)(C(F)(F)F)C2=O)cc1 (configuration not stated)	5%	-13%	3%	9%	-100*	2
COc1ccc(CCn2c(C)cc(C(=O)CCl)c2C)cc1OC	-2%	.	.	0.11µM*	.	15
Cc1cc(C)c(C)c(OCCCN(C)C)c1	2%	-1%	2%	?	11	11
N#C/C(=C\c1ccc(OCC(N)=O)cc1)S(=O)(=O)c1ccccc1	5%	.	.	?	.	3
O=C(N/N=C/c1cc2c(cc1[N+](=O)[O-])OCO2)c1cccnc1	-13%	.	.	.	.	0
COc1ccc(/C=C/c2cc(O)cc(O[C@H]3OC(CO)C(O)C(O)C3O)c2)cc1 (some centres not stated)	2%	-23%	1%	-8%	.	2

Compound activity deposited in PubChem by National Center for Advancing Translational Sciences (NCATS).
